# Screens deposited in PubChem by National Center for Advancing Translational Sciences (NCATS).
# The list is not random: actives were taken first. Their share in the collection is about 6%.
# D1 antagonist: blocks dopamine activation of the human D1 receptor; 3.2% of 360,000 active; activity change, negative = inhibition, % at 10 µM; HEK293 TREx D1 cells, calcium flux, dopamine EC80; active compounds read low; P21728; in the data active = activity change below about -30%; also: % is scaled to controls: 0 for no effect and ±100 for the full control effect
#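 Calcium flux readout: force-coupled, inducible Hek293 Trex D1 line, cells induced overnight at 30 C with tetracycline, dye-loaded 30–90 min at RT. Antagonism scored against EC80 dopamine challenge given 180 s after compound.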
# D3 antag: blocks the human D3 dopamine receptor; AID 652054; max response, negative = inhibition, %; P35462; 2.5% of 360,000 active; D3R cells, DiscoveRx beta-arrestin luminescence, antagonist mode; active compounds read low; in the data active = max response below about -50%; inconclusive = no clear call, values can overlap the other calls; also: % is scaled to controls: 0 for no effect and ±100 for the full control effect
# Target sequence (P35462 whole entry, looked up): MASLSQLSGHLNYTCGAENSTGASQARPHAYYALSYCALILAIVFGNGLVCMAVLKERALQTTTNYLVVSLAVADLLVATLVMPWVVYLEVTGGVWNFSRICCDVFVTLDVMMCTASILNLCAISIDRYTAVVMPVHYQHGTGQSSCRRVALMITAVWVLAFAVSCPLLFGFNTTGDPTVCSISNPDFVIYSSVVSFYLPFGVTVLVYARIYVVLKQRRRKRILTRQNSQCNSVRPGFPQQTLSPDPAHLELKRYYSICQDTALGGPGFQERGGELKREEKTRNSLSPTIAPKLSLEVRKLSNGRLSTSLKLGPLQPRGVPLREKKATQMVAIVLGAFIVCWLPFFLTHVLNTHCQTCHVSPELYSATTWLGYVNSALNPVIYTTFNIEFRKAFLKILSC
#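 Cells expressing the human receptor were seeded at 1500 cells/well, incubated overnight at 37 degrees C in 5% CO2, then exposed to library compounds with dopamine controls for 90 minutes at 37 degrees C before luminescent detection.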
# D1 potentiator: enhances dopamine response at the human D1 receptor. P21728. HEK293 TREx D1 cells, calcium flux, dopamine EC20 potentiation. potentiation, % at 10 µM. 0.036% of 360,000 active. AID 504651; in the data active = potentiation above about 30%; also: 0% is about no effect
# D1 ag: activates the human D1 dopamine receptor; AID 504660; 1% of 360,000 active; HEK293 T-REx D1 cells, calcium flux, agonist mode; activation, % at 2 µM; P21728; in the data active = activation above about 30%; also: 0% is about no effect
#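 Inducible HEK293 T-REx D1 cells, force-coupled to calcium signalling, were plated at 4000 cells/well with tetracycline and held overnight at 30 C. After no-wash calcium dye loading, compound-evoked calcium rise over 180 s flagged agonists.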
# DRD3 agonist: activates the human D3 dopamine receptor; P35462; D3R DiscoveRx beta-arrestin cells, luminescence, 90 min; max activation, %; 0.58% of 410,000 active; AID 652048; in the data active = max activation above about 30%; also: 0% is about no effect
#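 Agonist mode: compounds and dopamine controls were applied to plated cells for 90 min at 37 degrees C after an overnight attachment at 1500 cells/well. Luminescent read-out followed 30 - 60 minutes at room temperature with DiscoveRx detection reagent.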
# The depositor's hits bear a star; ? = inconclusive; . = no result shown; ! = not confirmed by another sample.
SMILES,D1 antagonist,D3 antag,D1 potentiator,D1 ag,DRD3 agonist
O=C(Nc1cccc(NC(=O)c2cccc([N+](=O)[O-])c2)n1)c1cccc([N+](=O)[O-])c1,-34*,-1,-9,4,0
COc1cccc(-c2c(C(=O)N/N=C(\C)c3ccco3)nnn2-c2nonc2N)c1,34,-20,2,47*,-1
O=C1CCCC2=C1C(c1ccc(O)c(O)c1)c1c(ccc3ncccc13)N2 (configuration not stated),32,-16,-1,1,-1
COc1cccc(C(=O)Nc2ccncc2)c1,-59*,.,-9,3,.
Cc1cccc(NC(=O)C2(c3ccccc3)CC2(Cl)Cl)c1 (configuration not stated),-64*,10,-16,25,-1
CC(=O)Nc1ccc(S(=O)(=O)Nc2cccc3cccnc23)cc1,-55*,-18,-7,2,-1
COc1ccc(CNC(=O)Cn2c(=O)cc(-c3ccccc3)c3c(C)nn(C)c32)cc1,5,.,-2,0,2
Cc1nc2ncnn2c(N2CCN(C(=O)c3cccc(F)c3)CC2)c1Cc1ccccc1,-91*,21,-4,2,6
Cc1ccc2occ(/C=N/NC(=O)c3ccncc3)c(=O)c2c1,-34*,4,-2,1,8
COC(=O)c1ccc(NC(=O)Nc2nnc(N(C)C3CCCCC3)s2)cc1,-55*,.,3,-1,3
Cc1ccc(N=Nc2c(C)[nH]n(C(N)=S)c2=O)cc1,-11,?,-3,0,4
COc1ccc(-c2noc(COc3ccc4ccccc4c3Br)n2)cc1OC,11,3,-5,0,8
C=CCn1c(C)cc(C(=O)CSc2nnc3c(Cl)cc(Cl)cn23)c1C,-25,-22,-7,0,-8
CC(=O)c1c(C)[nH]c(C(=O)OCC(=O)c2c[nH]c3ccccc23)c1C,-31*,10,-3,4,5
CC1CC(C)CN(CCCCOc2ccc([N+](=O)[O-])cc2)C1 (configuration not stated),-3,-82*,-8,4,-12
CCc1ccccc1NC(=O)C1=CC(c2ccc(OC)c(OC)c2)=NS(=O)(=O)N1C,-12,6,-2,35*!,-4
COc1ccc(C(=O)C2CCCN(Cc3cn[nH]c3-c3ccccc3)C2)cc1OC (configuration not stated),-31*,-14,-6,5,-12
COc1cc(NC(=O)c2cccs2)c(OC)cc1NC(=O)Nc1ccc(F)cc1,-45*,4,-10,2,-4
O=C(CN1CCN(Cc2ccc3c(c2)OCO3)CC1)N1CCc2[nH]c3ccccc3c2C1,-5,.,1,8,.
Cc1ccc(/C=C2/Sc3ccc(C(=O)N4CCN(C)CC4)cc3NC2=O)cc1,-82*,?,-24,17,1
CN(C(=O)CN1C(=O)NC(C)(c2cccc(Br)c2)C1=O)C1CCCCC1 (configuration not stated),-57*,7,-3,6,2
COC(=O)/C=c1\sc2ncnn2c1=O,-12,-69*,-5,-1,3
CO[C@@H]1CN(C)C(=O)c2cc(NC(=O)NC3CCCCC3)ccc2OC[C@@H](C)N(CC2CCOCC2)C[C@@H]1C,.,-60*,.,.,-7
COc1cc2nc(N3CCN(C(=O)C4COc5ccccc5O4)CC3)nc(N)c2cc1OC (configuration not stated),12,63,-4,2,17
CCOC(=O)C1CCCN(S(=O)(=O)Cc2ccccc2)C1 (configuration not stated),-64*,-9,-7,1,-3
SMILES,D1 antagonist,D3 antag,D1 potentiator,D1 ag,DRD3 agonist
O=C(CN1CCC(C(O)(c2ccccc2)c2ccccc2)CC1)Nc1cc(Cl)ccc1Cl,-5,8,0,0,6
O=S(=O)(c1ccc(Cl)cc1)c1nc(-c2ccccc2)oc1N1CCN(c2ccccc2)CC1,2,.,-2,1,-12
CCN(Cc1cccc(OC)c1)CC1CCCN(CCc2cccc(OC)c2)C1 (configuration not stated),-39*,-9,-8,8,-17
O=C(Nc1cc(Sc2ccccn2)cc([N+](=O)[O-])c1)c1cccc(Cl)c1,-35*,6,-8,22,-4
O=C(COC(=O)C12CC3CC(CC(O)(C3)C1)C2)Nc1ccc(Cl)cc1F,-4,0,2,0,3
COc1ccc(C(=O)N2CCc3cc4c(cc3C2C)OCCCO4)cc1 (configuration not stated),1,-20,-2,-1,44*
CC(=O)/C(N=Nc1cc2c(c([N+](=O)[O-])c1C)C(C)(C)CC2(C)C)=C(\C)O,7,21,2,1,34*
Cc1cc(C)n2nc(CNC(=O)c3c(F)cccc3F)nc2n1,1,.,-2,3,-11
COC(=O)c1cccnc1,.,.,.,.,-9
